# PubChem BioAssay AID504444 (National Center for Advancing Translational Sciences (NCATS), 2011)
# Hit rate of the full screen: of about 360,000 compounds, about 7,500 (2.1%) were called active. Inconclusive results (about 20%) are left out. The call rests on the fitted dose curve; in most records, active means well fitted inhibition curve with a large enough effect; inconclusive means small, poorly fitted or top-dose-only effect, or effect the other way; inactive means flat fitted curve, though single readings scatter. For the sample, actives were picked, then their nearest neighbours and some compounds at random.
# Test: Nrf2 qHTS screen for inhibitors; further: nearly all actives have a fitted effect of over 60% in size
# Details: A549 ARE-Fluc reporter, luciferase luminescence, 18-24 h; series mostly up to 46 µM; activity change, negative = inhibition: at the top concentration
# Excerpt: NIH Molecular Libraries Probe Production Network [MLPCN]
# NIH Chemical Genomics Center [NCGC]
# Assay Provider: Shyam Biswal, Johns Hopkins University
# Nrf2 is a transcription factor that maintains cellular redox homoestasis and protects cells from xenobiotics. Nrf2 binds to the antioxidant response element (ARE) to induce gene expression of a broad spectrum of genes that encode for antioxidants. […] Finding a small molecule that act as an inhibitor of Nrf2 function would represent a novel therapeutic target that could lead to improvement in survival of patients undergoing chemo- and/or radio- therapy.
# This is the Nrf2 activity measured in the luminescent read.
# 1. Shibata, T., et al., Genetic Alteration of Keap1 Confers Constitutive Nrf2 Activation and Resistance to Chemotherapy in Gallbladder Cancer. Gastroenterology, 2008.
# 2. Sjoblom, T., et al., The consensus coding sequences of human breast and colorectal cancers. Science, 2006. 314(5797): p. 268-74.
# NCGC Assay Protocol Summary:
# A concentration-response assay was performed with A549 ARE_Fluc cells which are suspended in 5% FBS OPTI-MEM. Five uL were dispensed into 1536-well white TC-treated plate using the Kalypsys dispenser to achieve a density of 5000 cells/well in all columns except column 1. The plate is incubated at 37deg C at 5% CO2 for 2 hours before 23 nL of compounds are added with the Kalypsys pin tool equipped with a 1,536-pin array containing 10-nL slotted pins (FP1S10, 0.457-mm diameter, 50.8 mm long; V&P Scientific). The control compounds Budesonide and Staurosporine are both added at a concentration of 2mM and Budesonide is also added as a 1:10 titration, starting at 200uM, to achieve dose-response. After an 18-24 hour incubation at 37deg C at 5% CO2, 5ul of medium is added to column 1. Afterwards 1ul of 5x of CellTiter-Fluor (Promega) is added to every well. The plate is then incubated at 37deg C at 5% CO2 for 30 minutes before they are read on the ViewLux (Perkin Elmer) for a fluorescent read Ex=405(10)/Em=525(10) for a 3 second exposure, 2x binning, and high gain. Then 3 uL of 3x BugLite is dispensed into all wells and the plate is incubated at ambient room temperature for 15 minutes. Afterwards another ViewLux read is performed using the clear filter to get a luminescent read with the settings of 40 second exposure, 2x binning, and high gain. Cytotoxicity is assessed through the first fluorescent read and then biochemical activity against Nrf2 is measured in the luminescent read.
# On the % scale 0 is the no-effect control and ±100 the full control effect; potency means the concentration at half of the fitted maximal effect.
Structure (SMILES),"activity change, negative = inhibition",Potency
CNC(=O)N1c2ccccc2C=Cc2ccccc21,2.79% (inactive),
CCOC(=O)c1ccc(NC(=O)C2CC(=O)NC(=Nc3ccc(C)c(C)c3)S2)cc1 (configuration not stated),2.13% (inactive),
CC(C)C(NS(=O)(=O)c1cccs1)C(=O)Nc1nc(C(C)(C)C)cs1 (configuration not stated),,18.4 µM (active)
CN1CCC(N(C)C(=O)c2ccc(Cl)c(S(=O)(=O)Nc3ccc(Cl)cc3)c2)CC1,3.83% (inactive),
CCc1c(SCCC(=O)O)nc2ccccc2c1C,-7.59% (inactive),
Cc1ccccc1NC(=O)NNC(=O)OC(C)(C)C,4.49% (inactive),
CCOC(=O)C1=C(C)N(C[C@@H]2CC[C@@H](Cc3ccc(-c4ccccc4)cc3)O2)C(=O)NC1c1ccc([N+](=O)[O-])cc1 (some centres not stated),-22.3% (inactive),
Cc1cccc(-n2c(SCC(N)=O)nc3c(c2=O)C2(CCCCC2)Cc2ccccc2-3)c1,,20.6 µM (active)
COc1cccc(C=CC(=O)C=CC=Cc2ccccc2)c1,-3.74% (inactive),
COc1cccc(-c2nnc3n(CCc4ccccc4)c(=O)c4ccccc4n23)c1O,9.52% (inactive),
Cc1ccc(C)c(N2CCN(C(c3ccccc3)c3nnc(-c4ccccc4)o3)CC2)c1 (configuration not stated),0.91% (inactive),
CCN(CC)S(=O)(=O)c1ccc(NC(=O)c2cccnc2Cl)c(NC(=O)c2cccnc2Cl)c1,,20.6 µM (active)
CCC(=O)Nc1ccccc1-c1nc2ccccc2n(CC(=O)Nc2ccc(C)c(C)c2)c1=O,13.9% (inactive),
Cn1c(CNC(=O)c2ccco2)nnc1SCC(=O)N1CCN(c2ccccc2)CC1,-11.5% (inactive),
O=C(CSc1nnc(CN2CCCC2)n1-c1ccc(F)cc1)c1ccc2c(c1)OCO2,0.537% (inactive),
CCN(CC)S(=O)(=O)c1ccc(CNC(=O)CN2C(=O)NC3(CCc4ccccc43)C2=O)cc1 (configuration not stated),-5.28% (inactive),
CCc1ccc(-n2c(SCc3cc(=O)n4cc(Br)ccc4n3)nc3[nH]ncc3c2=O)cc1,,16.4 µM (active)
O=C1CC[C@@H]2CC3(C[C@@H]4CCN1[C@H]24)Nc1cc([N+](=O)[O-])ccc1NC3=NC1CCCCC1 (some centres not stated),5.71% (inactive),
Cc1nn(CC(=O)O)c(=O)c2cc3cc(F)ccc3n12,1.3% (inactive),
CC(=O)Nc1ccc(NC(=O)C2CCCN(S(=O)(=O)c3ccc(Cl)cc3)C2)cc1 (configuration not stated),9.54% (inactive),
NC(=O)CC(NC(=O)Cc1ccc(Br)cc1)c1ccc(NC2CC3CCC2C3)c([N+](=O)[O-])c1 (configuration not stated),,18.4 µM (active)
CN1C(=O)C(CC(=O)Nc2ccccc2)S/C1=N/c1nccs1 (configuration not stated),2.37% (inactive),
COCCOC(=O)C1=C(C)NC(=O)NC1c1ccc(Cl)cc1 (configuration not stated),-1.05% (inactive),
CC(C)=C1SC(N2CCN(c3ccc(C)c(Cl)c3)CC2)=NC1=O,-13.3% (inactive),
O=C(NCCC1=CCCCC1)c1ccc2c(c1)N(Cc1ccccc1F)C(=O)c1ccccc1S2(=O)=O,17.8% (inactive),
COc1ccccc1N1CCN(C(=O)CN(Cc2ccc(Cl)cc2)S(C)(=O)=O)CC1,,23.1 µM (active)
Cc1nc2nc(SCC(=O)N(Cc3ccccc3)C(C)C)nn2c(C)c1Cc1ccccc1Cl,8.79% [at 9.27 µM] (inactive),
